Out of some 39,000 compounds screened, about 220 (0.56%) showed activity. What follows is part of a selection rich in actives, with near analogues and random picks from the rest. Unmarked numbers belong to inactive results.
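Also: Wild-type cells incubated without shaking, value is the mean of two biological replicates.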

In this experiment the test system is Escherichia coli K-12 BW25113. In words: relative growth (OD600 normalised to plate interquartile mean) (fraction); higher = less growth inhibition, active = 0.2 or less. Conditions: 50 µM; LB; incubation time: overnight (16-24 h).
For `CO[C@@H]1CN(C)C(=O)c2ccc(NS(C)(=O)=O)cc2OC[C@H](C)N(S(C)(=O)=O)C[C@H]1C`, the relative growth is 0.991.

On to `C[C@@H]1CCCCO[C@H](CN(C)S(=O)(=O)c2ccc(F)cc2)[C@H](C)CN([C@@H](C)CO)C(=O)c2cc(NC(=O)Nc3ccc4c(c3)OCO4)ccc2O1`, for which the relative growth was 1. Regarding `C[C@@H]1CN([C@H](C)CO)C(=O)c2cccc(NS(=O)(=O)c3ccc(F)cc3)c2O[C@@H]1CN(C)S(=O)(=O)c1cn(C)cn1`, the relative growth is 0.99.

Turning to `C[C@@H]1CCCCO[C@H](CN(C)C(=O)Nc2ccc(F)cc2)[C@@H](C)CN([C@H](C)CO)C(=O)c2cc(NC(=O)c3ccccc3)ccc2O1`, the relative growth is 1.04. As for `Cc1cn(C2CC(N=[N+]=[N-])C(CO)O2)c(=O)[nH]c1=O` (configuration not stated), the figure is 0.0449 (active); as for `CO/N=C(\C(=O)N[C@@H]1C(=O)N2C(C(=O)O)=C(C[n+]3ccn4ncccc43)CS[C@H]12)c1nsc(N)n1`, 0.0425 (active); as for `COC(=O)[C@@H](NC(=O)c1cccc(NC=O)c1O)[C@@H](C)O`, 1.04.

`CC[C@@H]1OC(=O)[C@H](C)[C@@H](O[C@H]2C[C@@](C)(OC)[C@@H](O)[C@H](C)O2)[C@H](C)[C@@H](O[C@@H]2O[C@H](C)C[C@H](N(C)C)[C@H]2O)[C@](C)(O)C[C@@H](C)/C(=N\OCOCCOC)[C@H](C)[C@@H](O)[C@]1(C)O`: the relative growth is 0.165 (active). As for `CC[C@H]1OC(=O)[C@H](C)[C@@H](O[C@H]2C[C@@](C)(OC)[C@@H](O)[C@H](C)O2)[C@@H](C)[C@@H](O[C@H]2O[C@H](C)C[C@H](N(C)C)[C@H]2O)[C@](C)(O)C[C@@H](C)C(=O)[C@H](C)[C@@H](O)[C@]1(C)O`, the figure is 0.375. For the compound `C[C@]1(C(=O)NCc2ccccc2)c2ccccc2C(=O)N(Cc2ccc(OC(F)(F)F)cc2)[C@H]1c1ccc(CO)cc1`, the relative growth is 0.983.

On to `Oc1c(I)cc(I)c2cccnc12`, for which the relative growth is 1.04. Under `Cc1noc(C)c1S(=O)(=O)Nc1ccc2c(c1)CC(=O)N([C@H](C)CO)C[C@H](C)[C@H](CN(C)S(=O)(=O)c1c(C)noc1C)O2` stands 1.01; under `NCC1OC(OC2C(CO)OC(OC3C(O)C(N)CC(N)C3OC3OC(CO)C(O)C(O)C3N)C2O)C(N)C(O)C1O.O=S(=O)(O)O` (configuration not stated), 0.915; under `C[C@H]1CN([C@@H](C)CO)C(=O)Cc2cc(NC(=O)Cc3ccccc3)ccc2O[C@@H]1CN(C)S(=O)(=O)c1ccccc1`, 0.993. In the case of `C[C@H](CO)N1C[C@H](C)[C@@H](CN(C)Cc2cccc(F)c2)Oc2cc(C#CC3CC3)ccc2S1(=O)=O`, the relative growth was 1.04. For the compound `CC(O)C1C(=O)N2C(C(=O)O)=C(SC3CNC(C(=O)N(C)C)C3)C(C)C12` (configuration not stated), the relative growth was 0.0517 (active). As for `NCC1OC(OC2C(N)CC(N)C(OC3OC(CO)C(O)C(N)C3O)C2O)C(N)CC1O` (configuration not stated), the figure is 0.0445 (active); as for `COc1ccc(S(=O)(=O)N(C)C[C@@H]2OCCCC[C@H](C)Oc3ccc(NC(=O)Nc4cccc5ccccc45)cc3C(=O)N([C@H](C)CO)C[C@H]2C)cc1`, 0.966; as for `C[C@H](NC(=O)C[C@@H]1C=C[C@H](NC(=O)CN2CCOCC2)[C@H](CO)O1)c1ccccc1`, 1.02. As for `C[C@@H]1CN([C@H](C)CO)C(=O)Cc2cc(NC(=O)C3CCCCC3)ccc2O[C@H]1CN(C)Cc1ccc(C(=O)Nc2ccccc2N)cc1`, the figure is 0.979; as for `Nc1ncccc1O`, 1.03.

Consider `CC1=C(C(=O)NCCCN2CCN(c3ccc(F)cc3)CC2)C2(CCN(Cc3ccccc3)CC2)OC1=O`, for which the relative growth is 0.567.

In the case of `COc1ccc(C2=C(N)C(=O)NC2=O)cc1OC`, the relative growth was 0.93.

Take `CN(C)C(=O)C[C@H]1C=C[C@H](NC(=O)C2CCOCC2)[C@H](CO)O1`: the relative growth is 1.01.

Consider `CC(C)[C@@H](CC[C@@H](C)[C@H]1CC[C@H]2[C@@H]3[C@H](O)C[C@H]4C[C@@H](NCCCNCCCCNCCCN)CC[C@]4(C)[C@H]3CC[C@]12C)OS(=O)(=O)O`, for which the relative growth was 0.152 (active). As for `Cc1[nH]c(=O)c(C(=O)O)c2c1CCC2`, the relative growth is 0.994. `COc1ccc(-c2cnc3c(c2)C(=O)N([C@H](C)CO)C[C@H](C)[C@@H](CN(C)S(=O)(=O)c2ccc(OC)cc2)O3)cc1`: the relative growth was 1. As for `Cc1noc(C)c1NC(=O)N(C)C[C@H]1Oc2c(NC(=O)C3CC3)cccc2C(=O)N([C@H](C)CO)C[C@@H]1C`, the figure is 1. Under `O=C1OC(=O)[C@H]2[C@@H]1[C@H]1CC[C@H]2O1` stands 0.16 (active); under `COC1(NC(=O)Cc2cccs2)C(=O)N2C(C(=O)[O-])=C(COC(N)=O)CSC21.[Na+]` (configuration not stated), 0.0688 (active). Under `CCCCCCCCCCCCC[N+](C)(C)Cc1ccccc1.O.[Cl-]` stands 0.0544 (active). Consider `C[C@H]1CN([C@@H](C)CO)C(=O)c2cc(N(C)C)ccc2O[C@H]1CN(C)S(C)(=O)=O`, for which the relative growth is 0.993. As for `C[C@H]1CN([C@@H](C)CO)C(=O)Cc2cc(NS(=O)(=O)c3ccc(Cl)cc3)ccc2O[C@H]1CN(C)Cc1ccc(-c2ccccc2)cc1`, the figure is 0.992; as for `COc1ccc(NC(=O)N(C)C[C@H]2Oc3c(NS(=O)(=O)c4c(C)noc4C)cccc3C(=O)N([C@H](C)CO)C[C@H]2C)cc1`, 0.994; as for `O=C(O)P(=O)(O)O`, 0.0351 (active). On to `C[C@@H]1CN([C@@H](C)CO)C(=O)c2cc(-c3cccc(C(=O)N(C)C)c3)cnc2O[C@H]1CN(C)S(=O)(=O)c1ccccc1`, for which the relative growth is 1.01. As for `CC(=O)NC[C@H]1CN(c2ccc(N3CCN(C(=O)CO)CC3)c(F)c2)C(=O)O1`, the figure is 0.38; as for `Cc1ccc(S(=O)(=O)Nc2ccc3c(c2)CC(=O)N([C@@H](C)CO)C[C@@H](C)[C@H](CN(C)CC2CC2)O3)cc1`, 1.02; as for `CN(C)c1cc(NC(=O)CNC(C)(C)C)c(O)c2c1CC1CC3C(N(C)C)C(O)=C(C(N)=O)C(=O)C3(O)C(O)=C1C2=O` (configuration not stated), 1.06.

In the case of `CC(=O)N1CCN(C(=O)C(=O)NC[C@H](c2ccc(N(C)C)cc2)N2CCOCC2)CC1`, the relative growth was 0.989. For `OC[C@@H](O)[C@H]1O[C@H](c2ccccc2)OC[C@@H]1O`, the relative growth is 1.05. Under `CO[C@@]12[C@H](COC(N)=O)C3=C(C(=O)C(C)=C(N)C3=O)N1C[C@@H]1N[C@@H]12` stands 1.01; under `C[C@@H]1CN([C@@H](C)CO)C(=O)c2cc(-c3ccc(F)cc3)cnc2O[C@@H]1CN(C)C(=O)Cc1ccccn1`, 0.977; under `CN(C)CC(=O)N[C@@H]1C=C[C@H](CC(=O)NCCN2CCCCC2)O[C@@H]1CO`, 0.999.

For the compound `C[C@@H]1CN([C@H](C)CO)C(=O)c2cc(NS(=O)(=O)c3ccccc3)ccc2O[C@@H](C)CCCCO[C@H]1CN(C)Cc1ccc(C(=O)O)cc1`, the relative growth was 1.

As for `CCC1OC(=O)C(C)C(OC2CC(C)(OC)C(O)C(C)O2)C(C)C(OC2OC(C)CC(N(C)C)C2O)C(C)(O)CC(C)C2NC(COCCOC)OC(C2C)C1(C)O` (configuration not stated), the relative growth is 0.433. As for `CO[C@H]1C[C@@H]2CC[C@@H](C)[C@@](O)(O2)C(=O)C(=O)N2CCCC[C@H]2C(=O)O[C@H]([C@H](C)C[C@@H]2CC[C@@H](OP(C)(C)=O)[C@H](OC)C2)CC(=O)[C@H](C)/C=C(\C)[C@@H](O)[C@@H](OC)C(=O)[C@H](C)C[C@H](C)/C=C/C=C\C=C\1C`, the figure is 0.837; as for `CC(C)CC#Cc1cnc2c(c1)C(=O)N([C@@H](C)CO)C[C@@H](C)[C@@H](CN(C)C(=O)CCN1CCCCC1)O2`, 0.965; as for `C/C=C/C1=C(C(=O)O)N2C(=O)[C@@H](NC(=O)[C@H](N)c3ccc(O)cc3)[C@H]2SC1`, 0.876. As to `COc1cccc(S(=O)(=O)Nc2ccc3c(c2)[C@@H]2C[C@@H](CC(=O)N4CCCCC4)O[C@@H](CO)[C@@H]2O3)c1`, the relative growth is 0.993. For `C[C@@H]1CCCCO[C@H](CN(C)S(=O)(=O)c2ccc(Cl)cc2)[C@H](C)CN([C@@H](C)CO)C(=O)c2cc(NC(=O)c3ccncc3)ccc2O1`, the relative growth was 0.997. Take `CN(C)CCCNC(=O)C[C@@H]1CC[C@@H]2[C@@H](COc3ccc(NC(=O)c4cccc(F)c4)cc3C(=O)N2C)O1`: the relative growth was 0.965. Under `Cc1cn([C@@H]2C[C@H](O)[C@@H](CO)O2)c(=O)[nH]c1=O` stands 0.988. For `C[C@H]1CN([C@@H](C)CO)C(=O)c2c(c3ccccc3n2C)-c2ccccc2CO[C@@H]1CN(C)S(=O)(=O)c1ccc(C(F)(F)F)cc1`, the relative growth was 1.

For `COc1ccc(C(=O)Nc2ccc3c(c2)C(=O)N(C)[C@@H]2CC[C@@H](CC(=O)NCC4CC4)O[C@H]2CO3)cc1`, the relative growth was 0.96. For `Cc1noc(C)c1NC(=O)N(C)C[C@@H]1Oc2ncc(C#CCN(C)C)cc2C(=O)N([C@H](C)CO)C[C@@H]1C`, the relative growth was 0.979.

As to `C[C@H]1COc2c(C3(N)CC3)c(F)cc3c(=O)c(C(=O)O)cn1c23`, the relative growth was 0.0591 (active). Under `C[C@H]1CCCCO[C@@H](CN(C)C(=O)NC2CCCCC2)[C@@H](C)CN([C@@H](C)CO)C(=O)c2cc(NC(=O)c3ccccc3)ccc2O1` stands 1.03; under `C[C@@H]1CCCCO[C@H](CN(C)Cc2ccc(C(F)(F)F)cc2)[C@H](C)CN([C@H](C)CO)C(=O)c2cc(NS(=O)(=O)c3ccc(F)cc3)ccc2O1`, 1.02; under `CON=C(C(=O)NC1C(=O)N2C(C(=O)[O-])=C(COC(N)=O)CSC12)c1ccco1.[Na+]` (configuration not stated), 0.0464 (active). Regarding `C[C@H](CO)N1C[C@H](C)[C@H](CN(C)C(=O)Nc2ccc(F)cc2)OCCCC[C@H](C)Oc2ccc(NC(=O)C3CCOCC3)cc2C1=O`, the relative growth is 0.981. Regarding `CC(C)NC(=O)Nc1cccc2c1O[C@H](CN(C)Cc1ccc(-c3ccccc3)cc1)[C@@H](C)CN([C@@H](C)CO)C2=O`, the relative growth was 0.997.

These data come from the supplement of paper PMC9446081.
